# Assay results from PubChem BioAssay (Tox21).
# Results filed as inconclusive are left out. Entries that show only a call come without a potency. Unmarked numbers belong to inactive results. Calls of active or inactive are those of the source. Calls follow the shape of the dose curve; as a rule, active = well fitted cell-killing curve with a large enough effect in the repeat runs; inconclusive = weak or mixed curves, or effect the other way; inactive = flat fitted curve, though single readings scatter.
# Assay: Caspase-3/7 induction in HepG2 cells by small molecules, qHTS cell viability counter screen (AID 1346981); also: nearly all actives have a fitted effect of over 30% in size
# Conditions: CellTiter-Fluor fluorescence, 17 h; series mostly up to 92.4 µM
# Source text: U.S. Tox21 Program National Center for Advancing Translational Sciences [NCATS] NIH Chemical Genomics Center [NCGC] U.S. Environmental Protection Agency [EPA] National Institutes of Environmental Health Sciences [NIEHS] National Toxicology Program [NTP] U.S. Food and Drug Administration [FDA] Tox21 Assay Overview: Apoptosis is a process of programmed cell death and plays a central role in the development of multicellular organisms. It is a highly regulated process and induces cell death by activating caspases, which are the members of cysteine aspartic acid-specific protease (caspase) family. Caspases involved in apoptosis are classified by their mechanism of action as initiator caspases (caspase-2, -8, -9 and -10) and executioner caspases (caspase-3, -6, and -7). Inhibition of apoptosis results in number of cancers, autoimmune diseases, inflammatory diseases and viral infection. To identify small molecule compounds that induce apoptosis, a homogeneous, luminescent Caspase-Glo 3/7 assay was used. Wild type HepG2 cells were used to screen Tox21 libraries for identifying caspase-3/7 activity inducers. Also cytotoxicity of the compounds was tested in parallel by measuring the cell viability using CellTiter-Fluor assay system in the same wells.
# Tox21 Assay Protocol Summary: HepG2 cells were dispensed at 2,000 per well in 5uL of culture medium into white solid bottom 1536-well plates (Corning Life Sciences, Corning, NY) using a Multidrop Combi (Thermo Scientific, Waltham, MA) dispenser. The assay plates were incubated at 37 C and 5% CO2 for 5hr, and then 23nL of compounds dissolved in DMSO and positive control were transferred using a Pintool station ([…], San Diego, CA). The assay plates were incubated at 37C and 5% CO2 for 17hr. For cytotoxicity read, after 16hr incubation at 37C, 1uL CellTiter-Fluor reagent (Promega Corporation, Madison, WI) was added to each well of the assay plates using Flying Reagent Dispenser (FRD, Aurora Discovery, San Diego, CA). After 1hr incubation at 37C and 5% CO2, the fluorescence signal was quantified using a ViewLux plate reader (PerkinElmer, Shelton, CT).
SMILES,Potency,"activity change, negative = cytotoxicity"
CCOc1ccccc1OCC,inactive,
CCC(C)(CCCC(C)C)OC(C)=O (stereo not given),inactive,
CN1C(C)(C)CC(O)CC1(C)C,inactive,
C=C(C)C(=O)OCC1CCCO1 (stereo not given),inactive,
CC(CC=O)CC(C)(C)C (stereo not given),inactive,
Cc1ccc(C(=O)c2ccc(CC(=O)O)n2C)cc1,inactive,
CC(C#N)(CCC(=O)O)N=NC(C)(C#N)CCC(=O)O (stereo not given),inactive,
CCCCCCCCCCCCCCC(=O)O,inactive,
O=S(=O)(O)c1cc(O)c(O)c(S(=O)(=O)O)c1,inactive,
Nc1ccncc1N,inactive,
CC1=CC(=O)[C@H]2C[C@@H]1C2(C)C,inactive,
CCOCC(C)O (stereo not given),inactive,
CCCCS(=O)(=O)N[C@@H](Cc1ccc(OCCCCC2CCNCC2)cc1)C(=O)O,inactive,
Clc1cc(Cl)c(Cl)nc1Cl,inactive,
CNCC(O)c1ccc(O)c(O)c1 (stereo not given),inactive,
CCOC(=O)OC(C)OC1=C(C(=O)Nc2ccccn2)N(C)S(=O)(=O)c2ccccc21 (stereo not given),inactive,
Cc1c(N)c(=O)n(-c2ccccc2)n1C,inactive,
CC12CCC(C(=O)C1=O)C2(C)C (stereo not given),inactive,
OCCc1ccccn1,inactive,
CO[C@@]1(NC(=O)CSC[C@@H](N)C(=O)O)C(=O)N2C(C(=O)O)=C(CSc3nnnn3C)CS[C@@H]21,inactive,

SMILES,Potency,"activity change, negative = cytotoxicity"
CO[Si](C)(OC)c1ccccc1,inactive,
CC[N+](C)(CC)CCOC(=O)C1c2ccccc2Oc2ccccc21,inactive,
C=C(C)C(=O)OCCOCCOCCOCCOC(=O)C(=C)C,inactive,
Nc1ccn([C@@H]2O[C@H](CO)[C@@H](O)[C@@H]2O)c(=O)n1,inactive,
CC(C)C[C@@H](N)C(=O)O,,1.16% [at 19 µM]
CC(=O)NC(=O)c1ccccc1O,inactive,
O=C(c1ccccc1)C1(O)CCCCC1,inactive,
c1ccc(Cc2ccccc2)cc1,inactive,
O=C(O)c1cn(C2CC2)c2cc(N3CCNCC3)c(F)cc2c1=O,inactive,
CN1CCC(=C2c3ccccc3CCc3cccnc32)CC1,inactive,
CN1CCN(c2cc3c(nn2)Oc2ccccc2N3C)CC1,,-0.441% [at 19 µM]
C=C[Si](OC(C)=O)(OC(C)=O)OC(C)=O,inactive,
NCCCC(N)(C(=O)O)C(F)F (stereo not given),inactive,
Clc1cc(Cl)cc(Cl)c1,inactive,
C[C@H]1[C@H](NC(=O)/C(=N/OC(C)(C)C(=O)O)c2csc(N)n2)C(=O)N1S(=O)(=O)O (stereo in doubt),inactive,
CO[C@@]1(NC(=O)C(C(=O)O)c2ccc(O)cc2)C(=O)N2C(C(=O)O)=C(CSc3nnnn3C)CO[C@@H]21 (stereo not given in full),inactive,
CC(C)C(=O)OC(=O)C(C)C,inactive,
CC(C)(C#N)Nc1nc(Cl)nc(NC2CC2)n1,inactive,
COc1c(N2CCNC(C)C2)c(F)cc2c(=O)c(C(=O)O)cn(C3CC3)c12 (stereo not given),inactive,
CCN[C@@H]1C[C@H](N)[C@@H](OC2OC(CN)=CCC2N)[C@H](O)[C@H]1O[C@H]1OC[C@](C)(O)[C@H](NC)[C@H]1O (stereo not given in full),,3.51% [at 0.349 µM]
